# From PubChem BioAssay (EPA / NIEHS)
# The source made the active and inactive calls. The calls were made as follows: active = hit-call score of the fitted dose curve at least 0.9, where 1 is the maximum; inactive = score below 0.9.
# Key:
# [1] = ATG_CRE_CIS: Attagene CIS-FACTORIAL HepG2 Assay for human cAMP Responsive Element (CRE) binding protein 3 (AID 2282926); conditions: HepG2 CRE cis-reporter, Attagene multiplexed mRNA; actives raise or lower the signal
# How it was run: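 We dosed HepG2 cells bearing multiple cis-promoter reporter units for 24 h and measured reporter mRNA by RT-PCR with capillary electrophoresis detection. Bidirectional concentration-response fitting used DMSO as negative control.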
# [2] = target: CCAAT/enhancer-binding protein beta (Homo sapiens) (UniProt P17676); experiment: ATG_C_EBP_CIS: Attagene CIS-FACTORIAL HepG2 Assay for human CCAAT/Enhancer Binding Protein (C/EBP) beta (AID 2282927); conditions: HepG2 Attagene cis-factorial transcription factor reporter; actives raise or lower the signal
# How it was run: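 Chemical-treated HepG2 cells (24 h) bearing cis-regulated reporter constructs were processed for total RNA, then reverse transcription, PCR amplification, fluorescent primer extension and fragment analysis; gain- and loss-of-signal were fitted against DMSO.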
# [3] = ATG_CMV_CIS: Attagene CIS-FACTORIAL HepG2 Assay for human CMV (Internal Marker) (AID 2282928); conditions: HepG2 CMV promoter reporter, transcription factor profiling; actives raise or lower the signal;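 also: endpoint acts as a background internal control marker rather than a target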
# How it was run: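 After transient transfection of HepG2 with reporter transcription units driven by cis-regulatory promoters, cells receive test chemical for 24 h. Labeled reporter amplicons, digested with HpaI, are sized and quantified by capillary electrophoresis against DMSO.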
# [4] = ATG_DR4_LXR_CIS: Attagene CIS-FACTORIAL HepG2 Assay for human Liver X Receptor (LXR), DR4 submotif (AID 2282929); conditions: HepG2 Attagene DR4 cis-reporter, mRNA transcription; actives raise or lower the signal
# How it was run: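 HepG2 cells transiently transfected with cis-promoter-driven multiplexed reporter units (DR4 element) were dosed for 24 h. Reporter mRNA was quantified by RT-PCR, fluorescent primer extension, HpaI digestion and capillary electrophoresis; bidirectional fitting versus DMSO baseline.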
# [5] = target: Aryl hydrocarbon receptor (Homo sapiens) (UniProt P35869); experiment: ATG_Ahr_CIS: Attagene CIS-FACTORIAL HepG2 Assay for human Aryl Hydrocarbon Receptor (Ahr) (AID 2282930); conditions: HepG2 AhR cis-factorial reporter transcription; actives raise or lower the signal
# How it was run: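 Following 24 h of chemical dosing, transfected HepG2 liver cells with cis-driven reporter units were lysed for RNA; reporter mRNA was quantified via RT-PCR and capillary electrophoresis, and responses fitted bidirectionally from DMSO.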
# [6] = ATG_AP_2_CIS: Attagene CIS-FACTORIAL HepG2 Assay for human Activator Protein 2 (AP-2) (AID 2282932); conditions: HepG2 AP-2 cis-reporter, Attagene transcription factor profiling; actives raise or lower the signal
# How it was run: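 HepG2 cells were transiently transfected with multiple cis-promoter reporter transcription units and dosed for 24 h. Reporter mRNA was measured by RT-PCR with capillary electrophoresis fluorescence; bidirectional fits relative to DMSO baseline.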
# [7] = ATG_BRE_CIS: Attagene CIS-FACTORIAL HepG2 Assay for human Bone Morphogenetic Protein (BMP) Response Element (BRE) (AID 2282933); conditions: HepG2 BMP response element reporter, Attagene transcription factor profiling; actives raise or lower the signal
# How it was run: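 Endogenous transcription factor activity at a BMP response element was monitored in transfected HepG2 cells 24 h after dosing. Fluorescent RT-PCR products were resolved by capillary electrophoresis, and activity was fitted in both directions versus DMSO.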
# [8] = target: Transcription factor E2F1 (Homo sapiens) (UniProt Q01094); experiment: ATG_E2F_CIS: Attagene CIS-FACTORIAL HepG2 Assay for human E2F Transcription Factor 1 (AID 2282935); conditions: HepG2 Attagene cis-reporter, E2F reporter RNA transcripts; actives raise or lower the signal
# How it was run: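 HepG2 cells transiently transfected with multiplexed cis-element reporter units, dosed for 24 h. Reporter mRNA measured by RT-PCR, 6-FAM primer-extension labeling, HpaI digestion and capillary electrophoresis; bidirectional fit versus DMSO baseline.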
# [9] = ATG_M_61_CIS: Attagene CIS-FACTORIAL HepG2 Assay for M61 Transcription Factor (Internal Marker) (AID 2282937); conditions: HepG2 Attagene CIS-FACTORIAL M61 internal marker reporter; actives raise or lower the signal
# How it was run: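 HepG2 cells transiently transfected with cis-element-driven multiple reporter transcription units, dosed for 24 h. Reporter mRNA measured by RT-PCR, 6-FAM primer-extension labelling, HpaI digestion and capillary electrophoresis; bidirectional fit versus DMSO baseline.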
# [10] = ATG_EGR_CIS: Attagene CIS-FACTORIAL HepG2 Assay for human Early Growth Response 1 (EGR1) (AID 2282938); conditions: HepG2 Attagene CIS-FACTORIAL EGR reporter mRNA; actives raise or lower the signal
# How it was run: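 HepG2 cells transiently transfected with cis-promoter-driven multiplexed reporter transcription units; reporter mRNA measured 24 h after compound dosing by RT-PCR, 6-FAM primer extension, HpaI digestion and capillary electrophoresis. Bidirectional fit versus DMSO baseline.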
# [11] = ATG_M_19_CIS: Attagene CIS-FACTORIAL HepG2 Assay for M19 Transcription Factor (Internal Marker) (AID 2282939); conditions: HepG2 Attagene CIS-FACTORIAL M19 internal marker reporter; actives raise or lower the signal
# How it was run: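 Background-control endpoint from a multiplexed HepG2 reporter panel. Cells carrying cis-regulated reporter constructs are treated 24 h, then reporter transcripts are amplified, fluorescently labelled and sized by capillary electrophoresis. DMSO defines baseline.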
# [12] = ATG_ERE_CIS: Attagene CIS-FACTORIAL HepG2 Assay for Estrogen Response Element (ERE) (AID 2282940); conditions: HepG2 ERE cis-reporter, Attagene RNA transcript; actives raise or lower the signal
# How it was run: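 Cells used were human hepatoma HepG2, transfected with multiple reporter transcription units under cis-regulatory promoters. Reporter mRNA, read 24 h post-dosing via fluorescent RT-PCR products on capillary electrophoresis, was fitted bidirectionally relative to DMSO.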
# [13] = ATG_Ets_CIS: Attagene CIS-FACTORIAL HepG2 Assay for human Erythroblast Transformation Specific (ETS) (AID 2282941); conditions: HepG2 ETS cis-reporter transcription, actives raise or lower the signal
# How it was run: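 Human HepG2 hepatoma cells were transiently transfected with promoter-driven reporter constructs and treated for 24 hours. Reporter transcripts were quantified by RT-PCR with fluorescent primer extension; bidirectional curve fitting used DMSO as reference.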
# [14] = target: Hepatocyte nuclear factor 3-beta (Homo sapiens) (UniProt Q9Y261); experiment: ATG_FoxA2_CIS: Attagene CIS-FACTORIAL HepG2 Assay for human Forkhead box A2 (FOXA2) (AID 2282942); conditions: HepG2 cis-reporter transcription factor activity, 24 h; actives raise or lower the signal
# How it was run: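 HepG2 cells transiently transfected with multiple cis-regulated reporter transcription units, dosed for 24 h. Reporter mRNA measured by RT-PCR, 6-FAM labelling, HpaI digestion and capillary electrophoresis; bidirectional fitting against DMSO baseline.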
# [15] = ATG_FoxO_CIS: Attagene CIS-FACTORIAL HepG2 Assay for human Forkhead box O (FoxO) (AID 2282943); conditions: HepG2 Attagene cis-reporter, FoxO element, mRNA; actives raise or lower the signal
# How it was run: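 24 h chemical exposure, HepG2 with transient cis-MRTU transfection. RNA extraction, oligo(dT) RT, reporter-specific PCR, primer-extension labelling, HpaI digestion, CE fragment analysis; bidirectional fit, DMSO baseline.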
# [16] = ATG_GATA_CIS: Attagene CIS-FACTORIAL HepG2 Assay for human GATA Binding Protein (AID 2282944); conditions: HepG2 GATA cis-element reporter, Attagene multiplex mRNA; actives raise or lower the signal
# How it was run: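 Endogenous transcription factor activity was captured through cis-promoter-driven reporters in transfected HepG2 cells. After 24 h exposure, reporter transcripts were quantified by RT-PCR with fluorescent capillary electrophoresis, and responses fitted both directions against DMSO.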
# [17] = ATG_GLI_CIS: Attagene CIS-FACTORIAL HepG2 Assay for human Zinc Finger Protein GLI1 (AID 2282945); conditions: HepG2, Attagene cis-factorial reporter mRNA, GLI element; actives raise or lower the signal
# How it was run: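 HepG2 cells transiently transfected with cis-promoter multiplexed reporter units report endogenous transcription factor activity. After 24 h chemical exposure, reporter mRNA was quantified by RT-PCR, 6-FAM labelling, HpaI digestion and capillary electrophoresis, with bidirectional fitting against DMSO.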
# [18] = ATG_E_Box_CIS: Attagene CIS-FACTORIAL HepG2 Assay for human Enhancer Box (E-box) (AID 2282936); conditions: HepG2 E-box cis-reporter transcription, actives raise or lower the signal
# How it was run: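 HepG2 cells transiently transfected with multiplexed cis-element reporter units sensing endogenous transcription factor activity; 24 h compound exposure. Reporter mRNA measured by RT-PCR, 6-FAM primer extension, HpaI digestion and capillary electrophoresis; bidirectional fit versus DMSO.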
# [19] = ATG_AP_1_CIS: Attagene CIS-FACTORIAL HepG2 Assay for human Activator Protein 1 (AP-1) (AID 2282931); conditions: HepG2 Attagene cis-factorial AP-1 reporter mRNA; actives raise or lower the signal
# How it was run: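 HepG2 cells transiently transfected with cis-element-driven multiplex reporter units; 24 h compound exposure. Reporter mRNA quantified by RT-PCR, FAM-labelled fragments resolved by capillary electrophoresis; bidirectional fit versus DMSO baseline.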
# CCAAT/enhancer-binding protein beta (Homo sapiens), sequence (P17676 whole entry, looked up, the tested form may be a part): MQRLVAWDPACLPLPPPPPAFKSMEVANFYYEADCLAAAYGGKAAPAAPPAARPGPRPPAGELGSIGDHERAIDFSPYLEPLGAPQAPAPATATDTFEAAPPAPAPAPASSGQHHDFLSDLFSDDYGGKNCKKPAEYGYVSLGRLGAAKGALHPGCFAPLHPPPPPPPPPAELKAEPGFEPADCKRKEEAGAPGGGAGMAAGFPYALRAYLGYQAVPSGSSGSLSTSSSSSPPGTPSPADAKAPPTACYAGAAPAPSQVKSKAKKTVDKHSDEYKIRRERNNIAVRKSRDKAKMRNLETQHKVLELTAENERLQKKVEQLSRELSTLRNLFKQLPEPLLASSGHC
# Hepatocyte nuclear factor 3-beta (Homo sapiens), sequence (Q9Y261 whole entry, looked up): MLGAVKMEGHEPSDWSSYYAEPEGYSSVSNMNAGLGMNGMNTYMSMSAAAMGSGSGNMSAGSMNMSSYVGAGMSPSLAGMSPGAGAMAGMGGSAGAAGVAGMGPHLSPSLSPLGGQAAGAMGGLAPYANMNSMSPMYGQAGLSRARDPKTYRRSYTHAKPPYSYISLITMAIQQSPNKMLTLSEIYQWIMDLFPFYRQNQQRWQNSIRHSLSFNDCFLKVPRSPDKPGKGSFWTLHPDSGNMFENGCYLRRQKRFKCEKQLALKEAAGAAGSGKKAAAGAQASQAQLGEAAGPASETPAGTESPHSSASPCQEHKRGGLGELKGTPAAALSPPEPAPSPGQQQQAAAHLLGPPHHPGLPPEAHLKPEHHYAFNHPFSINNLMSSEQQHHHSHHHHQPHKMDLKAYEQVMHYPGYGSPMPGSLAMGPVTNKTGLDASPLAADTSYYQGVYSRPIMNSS
# Transcription factor E2F1 (Homo sapiens), sequence (Q01094 whole entry, looked up): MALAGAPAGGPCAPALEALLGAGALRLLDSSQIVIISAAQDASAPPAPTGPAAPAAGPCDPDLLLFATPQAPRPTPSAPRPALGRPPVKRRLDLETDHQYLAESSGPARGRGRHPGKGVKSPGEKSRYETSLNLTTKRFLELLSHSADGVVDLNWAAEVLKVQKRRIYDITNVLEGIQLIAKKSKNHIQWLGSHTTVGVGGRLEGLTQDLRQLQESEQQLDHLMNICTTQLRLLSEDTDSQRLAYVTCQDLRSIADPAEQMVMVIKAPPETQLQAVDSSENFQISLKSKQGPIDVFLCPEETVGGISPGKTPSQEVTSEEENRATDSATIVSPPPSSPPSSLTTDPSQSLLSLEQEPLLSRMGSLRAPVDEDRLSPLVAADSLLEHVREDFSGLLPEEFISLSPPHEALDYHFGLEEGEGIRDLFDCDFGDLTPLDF
# Aryl hydrocarbon receptor (Homo sapiens), sequence (P35869 whole entry, looked up): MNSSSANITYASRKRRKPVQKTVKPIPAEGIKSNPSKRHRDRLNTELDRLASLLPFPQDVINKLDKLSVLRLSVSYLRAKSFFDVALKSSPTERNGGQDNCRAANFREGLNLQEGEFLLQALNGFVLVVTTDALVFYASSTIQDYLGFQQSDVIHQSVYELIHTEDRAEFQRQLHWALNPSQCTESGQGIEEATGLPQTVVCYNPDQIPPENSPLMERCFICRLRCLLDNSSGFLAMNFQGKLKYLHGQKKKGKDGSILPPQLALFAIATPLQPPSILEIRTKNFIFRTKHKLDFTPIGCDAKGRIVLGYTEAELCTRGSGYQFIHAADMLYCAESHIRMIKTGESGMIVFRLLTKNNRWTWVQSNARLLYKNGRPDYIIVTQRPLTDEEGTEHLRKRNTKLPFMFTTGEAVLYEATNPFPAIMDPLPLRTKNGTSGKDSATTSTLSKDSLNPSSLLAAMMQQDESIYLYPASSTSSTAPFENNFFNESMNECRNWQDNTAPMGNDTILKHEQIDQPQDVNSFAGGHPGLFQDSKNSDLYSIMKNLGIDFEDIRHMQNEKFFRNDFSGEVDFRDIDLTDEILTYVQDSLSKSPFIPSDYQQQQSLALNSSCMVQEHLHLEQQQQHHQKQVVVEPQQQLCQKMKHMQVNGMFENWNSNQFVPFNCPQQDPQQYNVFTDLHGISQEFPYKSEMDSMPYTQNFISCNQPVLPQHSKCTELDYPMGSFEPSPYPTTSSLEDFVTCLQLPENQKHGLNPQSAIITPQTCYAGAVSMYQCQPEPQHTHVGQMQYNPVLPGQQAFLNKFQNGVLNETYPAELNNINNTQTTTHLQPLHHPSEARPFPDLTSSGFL
compound,measurement,setting,value
C=CC(C)(CCC=C(C)C)OC=O (centres undefined),outcome,[1],inactive
same,outcome,[2],inactive
same,outcome,[3],inactive
same,outcome,[4],inactive
same,outcome,[5],inactive
same,outcome,[6],inactive
same,outcome,[7],inactive
same,outcome,[8],inactive
same,outcome,[9],inactive
same,outcome,[10],inactive
same,outcome,[11],inactive
same,outcome,[12],inactive
same,outcome,[13],inactive
same,outcome,[14],inactive
same,outcome,[15],inactive
same,outcome,[16],inactive
same,outcome,[17],inactive
CN(C)c1ccc(O)c2c1C[C@H]1C[C@H]3[C@H](N(C)C)C(=O)C(C(N)=O)=C(O)[C@@]3(O)C(=O)C1=C2O,outcome,[1],inactive
same,outcome,[2],inactive
same,outcome,[3],inactive
same,outcome,[4],inactive
same,outcome,[5],inactive
same,outcome,[6],inactive
same,outcome,[8],inactive
same,outcome,[18],inactive
same,outcome,[9],inactive
same,outcome,[11],inactive
same,outcome,[12],inactive
same,outcome,[13],inactive
same,outcome,[14],inactive
same,outcome,[15],inactive
same,outcome,[17],inactive
O=[N+]([O-])c1ccc(Nc2ccc(Nc3ccccc3)c(S(=O)(=O)O)c2)c([N+](=O)[O-])c1,outcome,[1],inactive
same,outcome,[2],inactive
same,outcome,[3],inactive
same,AC50,[4],100 µM (active)
same,AC50,[5],31.9 µM (active)
same,outcome,[6],inactive
same,outcome,[7],inactive
same,outcome,[8],inactive
same,outcome,[18],inactive
same,outcome,[9],inactive
same,AC50,[10],100 µM (active)
same,outcome,[11],inactive
same,outcome,[13],inactive
same,outcome,[14],inactive
same,outcome,[15],inactive
same,outcome,[16],inactive
same,outcome,[17],inactive
C=C(C)C1CCC(C)CC1O (centres undefined),outcome,[1],inactive
same,outcome,[2],inactive
same,outcome,[3],inactive
same,outcome,[4],inactive
same,outcome,[5],inactive
same,outcome,[19],inactive
same,outcome,[6],inactive
same,outcome,[8],inactive
same,outcome,[9],inactive
same,outcome,[10],inactive
same,outcome,[11],inactive
same,outcome,[13],inactive
same,outcome,[14],inactive
same,outcome,[15],inactive
same,outcome,[16],inactive
same,outcome,[17],inactive
CC(C)(Oc1ccc(CCNC(=O)c2ccc(Cl)cc2)cc1)C(=O)O,outcome,[1],inactive
same,outcome,[2],inactive
same,outcome,[3],inactive
same,outcome,[4],inactive
same,outcome,[5],inactive
same,outcome,[19],inactive
same,outcome,[6],inactive
same,outcome,[8],inactive
same,outcome,[9],inactive
same,outcome,[10],inactive
same,outcome,[11],inactive
same,outcome,[12],inactive
same,outcome,[13],inactive
same,outcome,[14],inactive
same,outcome,[15],inactive
same,outcome,[16],inactive
same,outcome,[17],inactive
COc1ccnc(CS(=O)c2nc3cc(OC(F)F)ccc3[nH]2)c1OC (centres undefined),outcome,[1],inactive
same,outcome,[2],inactive
same,outcome,[3],inactive
same,outcome,[4],inactive
same,outcome,[5],inactive
same,outcome,[6],inactive
same,outcome,[8],inactive
same,outcome,[18],inactive
same,outcome,[9],inactive
same,outcome,[10],inactive
same,outcome,[11],inactive
same,outcome,[12],inactive
same,outcome,[13],inactive
same,outcome,[14],inactive
same,outcome,[15],inactive
same,outcome,[16],inactive
same,outcome,[17],inactive
CC(=O)O[C@H](CC(=O)[O-])C[N+](C)(C)C,outcome,[1],inactive
same,outcome,[2],inactive
same,outcome,[3],inactive
same,outcome,[4],inactive
same,outcome,[5],inactive
same,outcome,[6],inactive
same,outcome,[7],inactive
same,outcome,[8],inactive
same,outcome,[9],inactive
same,outcome,[11],inactive
same,outcome,[12],inactive
same,outcome,[14],inactive
same,outcome,[15],inactive
same,outcome,[16],inactive
same,outcome,[17],inactive
